Among the data in PubChem BioAssay are composite z-score and z-score values, retold here.

SMILES strings stand for the structures. Activity calls are given as the source filed them.

For assay [1], the system named is Plasmodium falciparum Sir2 (PF13_0152, Sir2A). Kind of assay: pfSir2 binders on small-molecule microarrays, primary screen, biochemical, small-molecule microarray, 635 nm fluorescence (AID 1098).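 Further: score merges spot fluorescence intensity with its signal-to-noise ratio.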 The settings on record: small-molecule microarray binding, fluorescence 635 nm; higher = more signal.
Assay [2] is described as follows: small-molecule microarray binders of probe aDKK1, primary screen, biochemical, biotinylated probe, 635/667 nm fluorescence (AID 1099).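 Further: score merges 667nm spot fluorescence with signal to noise across triplicate slides; reference of the scale not given here.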 The settings on record: higher = more signal.
Assay [3] is described as follows: small-molecule microarray binders of probe aCHRDL2, primary screen, biochemical, biotinylated probe, 635/667 nm fluorescence (AID 1100). Particulars: higher = more signal.
Assay [4] can be described thus: splicing luciferase reporter signal modulators, primary screen, spliceosome inhibition project, cell-based, HEK293, splice +/- reporter (AID 1101).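 Further: HEK293 cells carrying a splicing-competent luciferase reporter gene; test concentration not given here.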 The settings on record: luminescence, 24 h, higher = more signal, called active from +8 up or from −8 down.
Assay [5] addresses Fibroblast growth factor 10 (Homo sapiens) (UniProt O15520). Kind of assay: FGF10 binders on small-molecule microarrays, primary screen, biochemical, small-molecule microarray, 635 nm fluorescence (AID 1102). The settings on record: FGF10 binding, fluorescence 635 nm, higher = more signal.
In assay [6] the test system is glycogen synthase kinase-3 (GSK3A per assay name; protocol says GSK3B). Kind of assay: GSK3 binders on small-molecule microarrays, primary screen, biochemical, small-molecule microarray, 635 nm fluorescence, GSK3A (AID 1103). Further: the record names both GSK3A and GSK3B. The settings on record: small-molecule microarray binding, fluorescence 635 nm; higher = more signal.
Assay [7] deals with Epidermal growth factor receptor (Homo sapiens) (UniProt P00533). Kind of assay: EGFR binders on small-molecule microarrays, primary screen, biochemical, small-molecule microarray, 635 nm fluorescence (AID 1104).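 Further: score merges 667 nm emission intensity with spot signal to noise over triplicate slides.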 The settings on record: EGFR binding, higher = more signal.
Sequence of Epidermal growth factor receptor (Homo sapiens) (P00533 whole entry, looked up): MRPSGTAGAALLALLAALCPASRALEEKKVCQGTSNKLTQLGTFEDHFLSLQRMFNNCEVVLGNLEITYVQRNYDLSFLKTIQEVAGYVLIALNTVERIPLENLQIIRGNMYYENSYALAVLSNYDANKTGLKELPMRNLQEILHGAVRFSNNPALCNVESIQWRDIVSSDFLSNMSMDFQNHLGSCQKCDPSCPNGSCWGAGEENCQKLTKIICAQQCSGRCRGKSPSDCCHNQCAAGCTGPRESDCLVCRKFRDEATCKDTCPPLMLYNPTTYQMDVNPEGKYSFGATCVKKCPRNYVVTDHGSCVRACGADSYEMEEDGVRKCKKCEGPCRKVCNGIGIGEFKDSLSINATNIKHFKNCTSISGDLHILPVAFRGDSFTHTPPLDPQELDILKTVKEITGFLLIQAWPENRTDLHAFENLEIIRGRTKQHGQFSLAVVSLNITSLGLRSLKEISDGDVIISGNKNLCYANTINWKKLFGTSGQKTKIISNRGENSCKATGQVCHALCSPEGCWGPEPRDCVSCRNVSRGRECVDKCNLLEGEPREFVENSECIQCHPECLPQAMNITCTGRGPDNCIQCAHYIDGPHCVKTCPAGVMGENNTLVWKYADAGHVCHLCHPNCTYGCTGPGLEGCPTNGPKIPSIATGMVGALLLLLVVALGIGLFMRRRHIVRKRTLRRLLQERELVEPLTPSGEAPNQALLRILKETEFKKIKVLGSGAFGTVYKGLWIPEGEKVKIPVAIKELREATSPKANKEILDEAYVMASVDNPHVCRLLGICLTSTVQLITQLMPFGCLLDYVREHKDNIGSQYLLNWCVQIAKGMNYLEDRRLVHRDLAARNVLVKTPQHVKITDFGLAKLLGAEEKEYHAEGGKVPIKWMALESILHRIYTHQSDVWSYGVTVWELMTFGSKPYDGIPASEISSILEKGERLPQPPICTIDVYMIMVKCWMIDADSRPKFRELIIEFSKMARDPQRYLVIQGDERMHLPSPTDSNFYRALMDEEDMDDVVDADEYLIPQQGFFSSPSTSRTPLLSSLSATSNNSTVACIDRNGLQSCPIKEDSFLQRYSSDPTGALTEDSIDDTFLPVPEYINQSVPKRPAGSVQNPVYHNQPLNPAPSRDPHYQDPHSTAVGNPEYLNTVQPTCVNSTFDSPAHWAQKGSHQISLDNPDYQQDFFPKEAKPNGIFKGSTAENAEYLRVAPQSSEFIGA
Assay [8] deals with Follistatin-related protein 3 (Homo sapiens) (UniProt O95633). Kind of assay: FSTL3 binders on small-molecule microarrays, primary screen, biochemical, small-molecule microarray, 635 nm fluorescence (AID 1105).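 Further: score merges emission near 667 nm and signal to noise per printed spot across three slides.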 Particulars: FSTL3 binding, higher = more signal.
Sequence of Follistatin-related protein 3 (Homo sapiens) (O95633 whole entry, looked up): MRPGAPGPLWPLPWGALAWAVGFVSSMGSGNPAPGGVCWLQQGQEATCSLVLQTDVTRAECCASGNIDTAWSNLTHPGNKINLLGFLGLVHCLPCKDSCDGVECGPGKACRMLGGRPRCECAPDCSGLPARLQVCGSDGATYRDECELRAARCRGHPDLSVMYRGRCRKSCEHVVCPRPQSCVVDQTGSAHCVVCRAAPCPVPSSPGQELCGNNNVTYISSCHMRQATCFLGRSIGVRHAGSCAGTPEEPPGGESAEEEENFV
For assay [9], the target named is Dickkopf-related protein 1 (Homo sapiens) (UniProt O94907). Kind of assay: DKK1 binders on small-molecule microarrays, primary screen, biochemical, small-molecule microarray, 635 nm fluorescence scan (AID 1106).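 Further: score merges emission near 667 nm with signal to noise over three replicate slides.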 Particulars: DKK1 binding, higher = more signal.
Sequence of Dickkopf-related protein 1 (Homo sapiens) (O94907 whole entry, looked up): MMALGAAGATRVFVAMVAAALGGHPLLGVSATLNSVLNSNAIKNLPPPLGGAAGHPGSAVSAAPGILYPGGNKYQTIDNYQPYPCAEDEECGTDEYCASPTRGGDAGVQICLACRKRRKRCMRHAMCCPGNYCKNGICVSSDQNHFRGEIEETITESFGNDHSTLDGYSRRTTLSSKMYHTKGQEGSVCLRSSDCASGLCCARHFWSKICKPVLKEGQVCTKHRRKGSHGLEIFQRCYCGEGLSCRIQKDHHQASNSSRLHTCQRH
Assay [10] has as its system Inhibin beta A chain (activin A). Kind of assay: INHBA (activin A) binders on microarrays, primary screen, biochemical, small-molecule microarray, 635 nm fluorescence scan (AID 1107).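 Further: mouse activin A protein probed at 4.33 µg/mL on printed slides; score merges bound-protein fluorescence near 667 nm with spot signal-to-noise.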 Particulars: small-molecule microarray binding, higher = more signal.

Sequence of Fibroblast growth factor 10 (Homo sapiens) (O15520 whole entry, looked up): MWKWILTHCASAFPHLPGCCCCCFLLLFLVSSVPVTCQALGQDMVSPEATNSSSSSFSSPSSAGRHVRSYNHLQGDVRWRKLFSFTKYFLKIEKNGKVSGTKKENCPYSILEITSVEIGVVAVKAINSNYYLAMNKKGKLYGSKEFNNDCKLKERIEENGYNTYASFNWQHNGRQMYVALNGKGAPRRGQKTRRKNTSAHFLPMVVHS

`CCOC(=O)C[C@H]1[C@H](OC(=O)c2ccccc2-c2ccccc2)[C@@H](NC(=O)c2ccc3ccccc3n2)c2cc(OCCCO)ccc2N1C(=O)c1ccccc1`: the composite z-score in assay [1] is 0.459; in assay [2], -0.269; in assay [3], -0.46; in assay [5] it was 0.526; in assay [6], 0.45; in [7] it was 0.575. The composite z-score in assay [8] was determined as 0.581; in [9], 0.499; in [10], 0.0428. Moreover, the z-score in [4] was -0.407 (inactive).
As for `O=C1C[C@@](C(=O)NCc2ccccc2)(c2ccc([N+](=O)[O-])cc2)[C@@H](c2ccc(CO)cc2I)N1CC12CC3CC(CC(C3)C1)C2`, the composite z-score in assay [1] was 1.05; in [2], -0.0517; in assay [3], 0.214; in [5] it was 1.31; in assay [6], 0.794; in assay [7] it was 0.547. The values for the composite z-score in assay [8], in assay [9] and in assay [10] were 1.44, 0.578 and -0.0204, respectively. Also, the z-score in assay [4] is -0.218 (inactive).
For the molecule `CCCCNC(=O)c1ccc(C#C[Si](C(C)C)(C(C)C)C(C)C)c(OC(C)=O)c1`, the composite z-score in [1] is 0.28; in assay [2] it was -0.0188; in [3], -0.539; in assay [5], 0.832; in assay [6], 0.807; in [7], 1.36. In addition, the results for the composite z-score in assay [8], in assay [9] and in assay [10] were 1.49, 0.784 and 1.59, respectively. In assay [4], the z-score was -0.831 (inactive).
In the case of `CCOC(=O)C=Cc1ccccc1O`, the composite z-score was 0.109 in [1]; -0.0604 in assay [2]; 0.329 in assay [3]; 0.278 in assay [5]; 0.513 in assay [6]; 0.363 in assay [7]. In addition, the results for the composite z-score in assay [8], in assay [9] and in assay [10] were 0.435, -0.0242 and 0.75, respectively. Further, the z-score in assay [4] was -1.74 (inactive).
As for `CCCCC=C[C@@H](NC(=O)c1ccccc1)c1ccccc1`, the composite z-score was 0.322 in assay [1]; 0.357 in [2]; 0.732 in assay [3]; 0.659 in [5]; 1.22 in assay [6]; -0.056 in assay [7]. Further, the values for the composite z-score in assay [8], in assay [9] and in assay [10] were 0.79, 0.0017 and 1.01, respectively. In addition, in assay [4], the z-score is -0.696 (inactive).
Consider `Cc1ccc(S[C@]2(C(=O)NCC(C)C)CC(=O)N(C3Cc4ccccc4C3)[C@@H]2c2ccc(CO)cc2I)cc1`, for which the composite z-score in assay [1] was 1.35; in assay [2], -0.126; in [3], -0.0156; in [5] it was -0.767; in assay [6], -0.61; in assay [7] it was -0.821. The results for the composite z-score in [8], in assay [9] and in assay [10] were 0.594, -1.02 and 0.847, respectively. For the same molecule, in assay [4], the z-score was -0.968 (inactive).
On to `COCC(=C=CC[C@@H](O)c1ccc(OCCO)cc1)CCO`, for which the composite z-score is 1.67 in assay [1]; -0.0695 in assay [2]; -0.113 in assay [3]; 1.27 in assay [5]; -0.155 in assay [6]; -0.265 in assay [7]. Besides, the composite z-score is 0.409 in assay [8], 0.299 in assay [9] and 0.892 in assay [10]. For the same molecule, in assay [4], the z-score is 1.12 (inactive).
For the molecule `CC(CO)N1C(=O)[C@@H]2[C@H]3C(=O)OCC=C[C@H]3OC23C=CCN(c2ccc(Cl)cc2)C(=O)[C@@H]13` (stereo not given in full), the composite z-score in assay [1] is 1.93; in assay [2], -0.125; in assay [3], 0.837; in [5], -1.59; in assay [6], -0.501; in assay [7], -2.15. In addition, the composite z-score is -2.43 in assay [8], -1.92 in [9] and -3.56 in assay [10]. Further, the z-score in [4] was -0.00913 (inactive).
Take `COc1cccc(/C=C(\C#N)C(=O)Nc2c(C)n(C)n(-c3ccccc3)c2=O)c1`: the composite z-score in assay [1] was 0.129; in [2], -0.0045; in assay [3] it was 0.0654; in [5], 0.179; in assay [6] it was 0.497; in assay [7], 0.413. The figures for the composite z-score in [8], in assay [9] and in assay [10] were 0.447, 0.0952 and 0.141, respectively. Moreover, the z-score in assay [4] was -0.238 (inactive).
With `[N-]=[N+]=Nc1ccccc1C[C@]1(C(=O)O)N=C(c2ccc(OCCCO)cc2)O[C@H]1c1ccccc1`, the composite z-score in assay [1] was 1.71; in assay [2], 0.336; in [3], 0.724; in assay [5], 0.143; in [6] it was 0.0096; in [7], -0.839. Also, the composite z-score was 0.195 in [8], -0.689 in assay [9] and 0.86 in [10]. In addition, in assay [4], the z-score was -0.918 (inactive).
In the case of `COc1ccc(C(O)C2C=CC3C(=O)N(c4ccccc4)C(=O)C3N2Nc2ccccc2)cc1` (stereo not given), the composite z-score in assay [1] was 0.97; in assay [2], -0.0903; in [3], 0.637; in assay [5] it was 1.31; in [6], 0.592; in assay [7] it was 0.199. The composite z-score in assay [8] is 1.37; in [9] it was -0.0198; in assay [10], 1.04. The z-score in [4] is 1.68 (inactive).
In the case of `O=C1C2C=CC(C(O)c3ccco3)N(Nc3ccccc3)C2C(=O)N1c1ccccc1` (stereo not given), the composite z-score in assay [1] was 0.576; in assay [2], 0.144; in assay [3], 0.878; in assay [5] it was -0.322; in [6], -0.678; in assay [7], -0.616. The composite z-score is -0.713 in [8], -0.555 in assay [9] and 0.781 in assay [10]. Further, the z-score in [4] is 0.14 (inactive).
